Assay in all cases: PBM binding z-score (relative to random genomic background probes); higher = stronger binding; sequences stand for … in GC…GCGATTGACAGCGTAGAATGAAGG
Test [1] concerns RARb homodimer (NR concentration 270 nM). The procedure, abridged:
(§1)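 Binding z-scores were set against random background probes. The data came from custom Agilent 4×180K protein-binding microarrays carrying double-stranded probes with 34-nt variable regions, incubated 1 h with ligand-free nuclear receptor dimers. Partner-specific antibodies detected binding, and scanned fluorescence was regression-normalized.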

Test [2] relates to RARg:RXRa (NR concentration 270 nM, RXRa partner concentration 90 nM). The procedure, abridged:
as §1

The subject of test [3] is RARg homodimer (NR concentration 270 nM). In short, it runs like this: as §1
The test system of test [4] is RXRa DBDmut IVT, anti-RXR (DBD mutation: RXRa K156A/R161A, NR concentration 90 nM). The procedure, abridged: as §1
The subject of test [5] is RXRa homodimer (NR concentration 180 nM). The procedure, abridged: as §1
Test [6] relates to THRa:RXRa (NR concentration 90 nM, RXRa partner concentration 90 nM). In short, it runs like this: as §1
Test [7] relates to THRa homodimer (NR concentration 90 nM). In short, it runs like this:
as §1

Test [8] deals with VDR:RXRa (NR concentration 270 nM, RXRa partner concentration 90 nM). The procedure, abridged:
as §1

The subject of test [9] is VDR homodimer (NR concentration 270 nM). The procedure, abridged: as §1

AGATGTAGGTTAAGGGTCATTCAGGTTGGTTCGC: the PBM binding z-score in [1] was 4.06; in [2] it was 4.87; in [3] it was 3.79; in [4], 2.18; in test [5] it was 6.66; in test [6], 3.64. Further, the results for the PBM binding z-score in [7], in [8] and in test [9] were 2.06, 5.59 and 4.78, respectively.

Regarding TCTATTAGTTGATTAGGGCAACCAAAACAGCGGA, the PBM binding z-score came out at 0.623 in test [1]; 0.694 in test [2]; 0.677 in test [3]; 0.92 in test [4]; 0.57 in [5]; 0.825 in test [6]. The values for the PBM binding z-score in test [7], in test [8] and in test [9] were 0.291, 0.701 and 0.358, respectively.

For the sequence TCATATAGGTAACAGGTGAAAGTCGGTGTGGTAA, the PBM binding z-score in test [1] was found to be 1.03; in test [2] it was 0.519; in [3] it was 0.556; in test [4], 1.41; in test [5], 1.11; in test [6], 0.822. Besides, the PBM binding z-score was found to be 0.292 in test [7], 0.96 in test [8] and 0.21 in test [9].

As for TGACTGAGGTTATAAGATCAGGGAACGTTGCAAA, the PBM binding z-score in test [1] stood at 0.146; in test [2], 1.59; in test [3], 0.985; in test [4], 0.64; in [5], 1.87; in [6] it was 1.58. In addition, the PBM binding z-score was -0.016 in test [7], 0.798 in test [8] and 0.435 in test [9].

In the case of CCTACTGGGCCACGAAAGGTCATTGAATCAGTGA, the PBM binding z-score in test [1] came to 4.71; in test [2] it was 4.78; in test [3], 4.92; in test [4], 0.485; in [5] it was 5.26; in [6], 3.64. Further, the PBM binding z-score in test [7] turned out to be 0.999; in test [8] it was 4.14; in test [9], 1.9.

TCTATTAGTAGAAGGGCAACCGACGAGTCCGTTT: the PBM binding z-score in test [1] was 0.923; in test [2], 0.406; in [3], 0.636; in test [4], 1.23; in test [5] it was 0.785; in [6], -0.0492. In addition, the PBM binding z-score was -0.359 in test [7], 0.796 in [8] and 1.18 in test [9].

Turning to ATAAGTAGGTTATCGGGTCATTCAGTTTGCGCAT, the PBM binding z-score stood at 3.12 in test [1]; 3.44 in [2]; 2.43 in test [3]; 1.57 in [4]; 3.55 in [5]; 3.29 in test [6]. For the same sequence, the PBM binding z-score came to 2.93 in test [7], 5.16 in test [8] and 4.49 in test [9].

In the case of CATAGCAGGCCAATCTGGGTCACTCAAGGCTTGA, the PBM binding z-score in test [1] was 1.85; in test [2], 1.44; in test [3] it was 1.57; in test [4] it was -0.0976; in test [5], 1.09; in [6] it was 3.69. Also, the figures for the PBM binding z-score in test [7], in test [8] and in test [9] were 0.366, 0.95 and -0.0851, respectively.

As to CCTCGAAGGACAGAAGGTCAGAGCTGTCCGCTTT, the PBM binding z-score turned out to be 3.54 in test [1]; 3.21 in test [2]; 2.98 in test [3]; 0.128 in test [4]; 1.76 in test [5]; 1.62 in [6]. For the same sequence, the values for the PBM binding z-score in [7], in [8] and in [9] were 0.0154, 0.957 and 0.121, respectively.

As to CCGACTGGGGCAAGGTTAGCATAACGCACAGCCA, the PBM binding z-score in test [1] was 0.752; in test [2] it was 0.574; in [3] it was 0.814; in [4], -0.5; in test [5] it was 0.57; in test [6] it was 0.333. Also, the values for the PBM binding z-score in [7], in test [8] and in test [9] were -0.266, -0.429 and -0.191, respectively.

As for TCGAGTAGGTTACGGGCATTCAGAATGGCGTCGA, the PBM binding z-score in test [1] was 0.362; in test [2], 0.594; in [3] it was 0.594; in test [4], -0.00223; in test [5] it was 0.855; in test [6], 0.116. The PBM binding z-score in [7] was -0.913; in [8] it was -0.46; in test [9], -0.716.

On to TCTTGTAGATCAAGCAGGTTAAAAAAGCCTGAGT, for which the PBM binding z-score in [1] was 0.112; in test [2], 0.141; in test [3], -0.124; in [4] it was 0.493; in test [5], 0.566; in test [6], 0.589. Further, the PBM binding z-score is -0.577 in test [7], 1.04 in [8] and 0.272 in test [9].

TAACCTAGGTCATTGGGCCAGTATAGTACGCATC: the PBM binding z-score in [1] came to 3.46; in test [2], 4.58; in test [3], 4.75; in test [4], 2.44; in test [5], 3.95; in test [6] it was 3.19. Besides, the PBM binding z-score worked out at 1.52 in test [7], 2.89 in test [8] and 2.14 in [9].

(Values after the supplement of paper PMC6555819.)
